From PubChem BioAssay AID1159580 (chemical genetic matrix, 2015)
Hit rate of the full screen: of about 5,500 compounds, about 2,000 (36%) were called active. About 18% were inconclusive and are not listed. Cut-off read from the data, not from the text of the source: active = normalized growth mostly below about 0.91 (no sharp cut-off); inconclusive = no clear call, values can overlap the other calls; inactive = mostly above about 0.92. The list shows a part of the results.

Test: chemical genetic growth profiling, strain panel (AID 1159580);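 note: tested at 20 µM; growth read once vehicle control cultures reached saturation at 30 °C; 1 = growth at the plate median or of vehicle wells; lower values mean less growth of the strain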
Conditions: growth OD

Measured: normalized growth

C[C@]12CC(=O)C3C(CC[C@@H]4C[C@H](O)CC[C@]34C)C1CC[C@]2(O)C(=O)CO (stereo not given in full)
inactive: S. cerevisiae deletion strains, locus YAL013W, strain DEP1, stronger effect = lower value 0.997 | S. cerevisiae deletion strains, locus YBR021W, strain FUR4, stronger effect = lower value 0.976 | S. cerevisiae deletion strains, locus YBR229C, strain ROT2, stronger effect = lower value 0.99 | S. cerevisiae deletion strains, locus YCL029C, strain bik1, stronger effect = lower value 1.01 | S. cerevisiae deletion strains, locus YDL035C, strain GPR1, stronger effect = lower value 0.996 | S. cerevisiae deletion strains, locus YDL074C, strain BRE1, stronger effect = lower value 0.978 | S. cerevisiae deletion strains, locus YDL101C, strain DUN1, stronger effect = lower value 0.996 | S. cerevisiae deletion strains, locus YDL185W, strain tfp1, stronger effect = lower value 0.977 | S. cerevisiae deletion strains, locus YDL192W, strain arf1, stronger effect = lower value 1 | S. cerevisiae deletion strains, locus YDR101C, strain arx1, stronger effect = lower value 0.978 | S. cerevisiae deletion strains, locus YDR150W, strain NUM1, stronger effect = lower value 0.994 | S. cerevisiae deletion strains, locus YDR162C, strain NBP2, stronger effect = lower value 1.02 | S. cerevisiae deletion strains, locus YDR318W, strain mcm21, stronger effect = lower value 1.01 | S. cerevisiae deletion strains, locus YDR388W, stronger effect = lower value 0.995 | S. cerevisiae deletion strains, locus YDR502C, strain sam2, stronger effect = lower value 1.01 | S. cerevisiae deletion strains, locus YEL061C, strain CIN8, stronger effect = lower value 0.995 | S. cerevisiae deletion strains, locus YER110C, stronger effect = lower value 0.986 | S. cerevisiae deletion strains, locus YER155C, strain BEM2, stronger effect = lower value 0.986 | S. cerevisiae deletion strains, locus YER167W, strain BCK2, stronger effect = lower value 0.992 | S. cerevisiae deletion strains, locus YGL078C, strain dbp3, stronger effect = lower value 0.983 | S. cerevisiae deletion strains, locus YGL086W, strain mad1, stronger effect = lower value 0.97 | S. cerevisiae deletion strains, locus YGL248W, strain PDE1, stronger effect = lower value 1.01 | S. cerevisiae deletion strains, locus YGR135W, strain pre9, stronger effect = lower value 1.03 | S. cerevisiae deletion strains, locus YGR252W, strain gcn5, stronger effect = lower value 1.06 | S. cerevisiae deletion strains, locus YHR030C, strain SLT2, stronger effect = lower value 0.991 | S. cerevisiae deletion strains, locus YHR079C, strain IRE1 (second series), stronger effect = lower value 0.992 | S. cerevisiae deletion strains, locus YHR094C, strain hxt1, stronger effect = lower value 0.986 | S. cerevisiae deletion strains, locus YHR129C, strain ARP1, stronger effect = lower value 0.992 | S. cerevisiae deletion strains, locus YHR200W, strain rpn10, stronger effect = lower value 1.02 | S. cerevisiae deletion strains, locus YIL066C, strain RNR3, stronger effect = lower value 0.998 | S. cerevisiae deletion strains, locus YIL073C, strain SPO22, stronger effect = lower value 1.03 | S. cerevisiae deletion strains, locus YIL125W, strain kgd1, stronger effect = lower value 0.997 | S. cerevisiae deletion strains, locus YIR030C, strain dcg1, stronger effect = lower value 0.991 | S. cerevisiae deletion strains, locus YJL095W, strain BCK1, stronger effect = lower value 1.04 | S. cerevisiae deletion strains, locus YJL134W, strain LCB3, stronger effect = lower value 0.992 | S. cerevisiae deletion strains, locus YJL168C, strain set2, stronger effect = lower value 0.994 | S. cerevisiae deletion strains, locus YJL187C, strain SWE1 (second series), stronger effect = lower value 1 | S. cerevisiae deletion strains, locus YJR043C, strain POL32, stronger effect = lower value 1 | S. cerevisiae deletion strains, locus YJR075W, strain HOC1, stronger effect = lower value 0.997 | S. cerevisiae deletion strains, locus YKL009W, strain mrt4, stronger effect = lower value 1.1 | S. cerevisiae deletion strains, locus YKL068W, stronger effect = lower value 0.994 | S. cerevisiae deletion strains, locus YKL085W, strain MDH1 (second series), stronger effect = lower value 1 | S. cerevisiae deletion strains, locus YKL085W, strain MDH1, stronger effect = lower value 1 | S. cerevisiae deletion strains, locus YKR001C, strain vps1, stronger effect = lower value 0.987 | S. cerevisiae deletion strains, locus YLR039C, strain RIC1, stronger effect = lower value 0.977 | S. cerevisiae deletion strains, locus YLR058C, strain SHM2, stronger effect = lower value 1.01 | S. cerevisiae deletion strains, locus YLR102C, strain apc9, stronger effect = lower value 0.997 | S. cerevisiae deletion strains, locus YLR262C, strain YPT6, stronger effect = lower value 1 | S. cerevisiae deletion strains, locus YLR268W, strain sec22, stronger effect = lower value 0.96 | S. cerevisiae deletion strains, locus YLR330W, strain CHS5, stronger effect = lower value 0.994 | S. cerevisiae deletion strains, locus YLR342W, strain FKS1 (second series), stronger effect = lower value 0.982 | S. cerevisiae deletion strains, locus YLR371W, strain rom2, stronger effect = lower value 0.993 | S. cerevisiae deletion strains, locus YLR418C, strain cdc73, stronger effect = lower value 1.01 | S. cerevisiae deletion strains, locus YML016C, strain PPZ1, stronger effect = lower value 0.991 | S. cerevisiae deletion strains, locus YML032C, strain rad52, stronger effect = lower value 1.04 | S. cerevisiae deletion strains, locus YML124C, strain tub3, stronger effect = lower value 0.998 | S. cerevisiae deletion strains, locus YMR078C, strain ctf18, stronger effect = lower value 0.989 | S. cerevisiae deletion strains, locus YMR223W, strain ubp8, stronger effect = lower value 1.02 | S. cerevisiae deletion strains, locus YMR263W, strain SAP30, stronger effect = lower value 1 | S. cerevisiae deletion strains, locus YMR307W, strain GAS1, stronger effect = lower value 1.07 | S. cerevisiae deletion strains, locus YNL067W, strain RPL9B, stronger effect = lower value 1.01 | S. cerevisiae deletion strains, locus YNL128W, strain TEP1, stronger effect = lower value 0.981 | S. cerevisiae deletion strains, locus YNL153C, strain GIM3, stronger effect = lower value 1.01 | S. cerevisiae deletion strains, locus YNL233W, strain BNI4, stronger effect = lower value 1.01 | S. cerevisiae deletion strains, locus YNL250W, strain rad50, stronger effect = lower value 0.991 | S. cerevisiae deletion strains, locus YNL271C, strain bni1, stronger effect = lower value 0.989 | S. cerevisiae deletion strains, locus YNL298W, strain CLA4, stronger effect = lower value 0.989 | S. cerevisiae deletion strains, locus YNL307C, strain MCK1, stronger effect = lower value 0.983 | S. cerevisiae deletion strains, locus YNL322C, strain KRE1, stronger effect = lower value 0.998 | S. cerevisiae deletion strains, locus YNR052C, strain pop2, stronger effect = lower value 0.991 | S. cerevisiae deletion strains, locus YOL012C, strain htz1 0.641 | S. cerevisiae deletion strains, locus YOL147C, strain pex11, stronger effect = lower value 0.986 | S. cerevisiae deletion strains, locus YOR061W, strain CKA2, stronger effect = lower value 0.995 | S. cerevisiae deletion strains, locus YOR069W, strain VPS5, stronger effect = lower value 0.988 | S. cerevisiae deletion strains, locus YOR136W, strain idh2, stronger effect = lower value 0.973 | S. cerevisiae deletion strains, locus YOR144C, strain elg1, stronger effect = lower value 0.993 | S. cerevisiae deletion strains, locus YOR184W, strain ser1, stronger effect = lower value 1.01 | S. cerevisiae deletion strains, locus YOR316C, strain cot1, stronger effect = lower value 0.993 | S. cerevisiae deletion strains, locus YPL055C, strain LGE1, stronger effect = lower value 1 | S. cerevisiae deletion strains, locus YPR119W, strain clb2, stronger effect = lower value 0.997 | S. cerevisiae deletion strains, locus YPR141C, strain kar3, stronger effect = lower value 0.992 | S. cerevisiae deletion strains, locus YPR163C, strain tif3, stronger effect = lower value 0.996 | S. cerevisiae deletion strains, locus YPR167C, strain met16, stronger effect = lower value 0.981 | S. cerevisiae deletion strains, strain wtn01, stronger effect = lower value 0.943 | S. cerevisiae strains, strain wild type, stronger effect = lower value 1
